Inhibition data for one compound are collected here from ChEMBL document CHEMBL1961873, “Compounds: GSK PKIS; Assays: Nanosyn kinase panel” (2012).

In assay [1] the target is T1, Inhibitor of nuclear factor kappa-B kinase subunit epsilon (Homo sapiens) (UniProt Q14164).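 Note: reported values are averaged percent inhibition figures against human IKKε.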
T1 sequence (whole entry): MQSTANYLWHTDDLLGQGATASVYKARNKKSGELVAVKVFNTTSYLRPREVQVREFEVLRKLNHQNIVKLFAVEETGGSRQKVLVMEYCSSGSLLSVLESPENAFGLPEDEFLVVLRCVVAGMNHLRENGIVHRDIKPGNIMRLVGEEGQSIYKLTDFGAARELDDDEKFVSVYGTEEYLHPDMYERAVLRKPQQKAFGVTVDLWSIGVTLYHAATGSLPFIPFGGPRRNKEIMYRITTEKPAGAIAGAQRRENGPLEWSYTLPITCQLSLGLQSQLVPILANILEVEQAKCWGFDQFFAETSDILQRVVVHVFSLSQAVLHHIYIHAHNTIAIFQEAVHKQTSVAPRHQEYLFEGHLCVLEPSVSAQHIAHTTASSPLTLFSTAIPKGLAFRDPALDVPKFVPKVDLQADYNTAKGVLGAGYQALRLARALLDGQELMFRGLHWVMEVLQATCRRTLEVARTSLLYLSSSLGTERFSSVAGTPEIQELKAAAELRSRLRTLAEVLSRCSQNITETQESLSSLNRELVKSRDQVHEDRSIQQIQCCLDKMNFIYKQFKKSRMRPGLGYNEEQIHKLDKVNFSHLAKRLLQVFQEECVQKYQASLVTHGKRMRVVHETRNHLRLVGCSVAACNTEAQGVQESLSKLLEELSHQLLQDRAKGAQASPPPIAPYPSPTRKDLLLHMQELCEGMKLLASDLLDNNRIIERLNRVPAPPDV
The settings on record: at 1 µM.

The target of assay [2] is T2, Serine/threonine-protein kinase Nek1 (Homo sapiens) (UniProt Q96PY6).
T2 sequence (whole entry): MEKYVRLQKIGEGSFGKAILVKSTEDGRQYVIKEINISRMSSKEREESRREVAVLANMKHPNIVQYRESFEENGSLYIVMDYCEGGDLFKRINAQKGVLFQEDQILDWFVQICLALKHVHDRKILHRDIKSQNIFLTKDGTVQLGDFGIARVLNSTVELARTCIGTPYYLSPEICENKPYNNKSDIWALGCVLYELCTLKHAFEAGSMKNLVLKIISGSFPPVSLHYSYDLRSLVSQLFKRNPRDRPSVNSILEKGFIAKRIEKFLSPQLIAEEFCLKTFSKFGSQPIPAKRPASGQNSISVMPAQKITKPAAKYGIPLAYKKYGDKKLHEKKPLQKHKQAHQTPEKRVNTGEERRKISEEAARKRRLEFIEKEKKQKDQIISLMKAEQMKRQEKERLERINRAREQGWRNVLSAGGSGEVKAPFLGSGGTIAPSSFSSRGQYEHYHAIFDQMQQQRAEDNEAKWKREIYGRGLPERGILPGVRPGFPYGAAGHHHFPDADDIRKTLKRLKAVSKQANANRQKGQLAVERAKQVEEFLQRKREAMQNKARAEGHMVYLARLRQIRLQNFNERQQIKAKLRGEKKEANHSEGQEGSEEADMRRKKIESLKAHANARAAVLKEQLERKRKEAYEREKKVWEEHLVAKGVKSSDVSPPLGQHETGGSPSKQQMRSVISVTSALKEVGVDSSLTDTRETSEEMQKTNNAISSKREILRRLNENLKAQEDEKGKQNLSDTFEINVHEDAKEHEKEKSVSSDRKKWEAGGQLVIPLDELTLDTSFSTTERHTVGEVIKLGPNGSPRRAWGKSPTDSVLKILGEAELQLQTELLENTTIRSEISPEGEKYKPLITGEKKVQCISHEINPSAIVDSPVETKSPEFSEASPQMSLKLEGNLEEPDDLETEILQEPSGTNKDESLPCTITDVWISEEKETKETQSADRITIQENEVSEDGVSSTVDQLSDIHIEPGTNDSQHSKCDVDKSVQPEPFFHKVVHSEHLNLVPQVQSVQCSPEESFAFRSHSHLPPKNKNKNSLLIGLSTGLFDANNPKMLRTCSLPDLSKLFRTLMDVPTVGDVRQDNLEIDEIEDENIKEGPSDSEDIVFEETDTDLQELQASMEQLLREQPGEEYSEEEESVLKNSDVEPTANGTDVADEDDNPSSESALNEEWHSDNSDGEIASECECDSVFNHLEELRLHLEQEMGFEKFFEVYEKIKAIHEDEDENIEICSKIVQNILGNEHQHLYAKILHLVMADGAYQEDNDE
As to conditions: at 0.1 µM.

Assay [3] deals with T2, Serine/threonine-protein kinase Nek1 (Homo sapiens). As to conditions: at 1 µM.
In assay [4] the target is T3, Serine/threonine-protein kinase Nek2 (Homo sapiens) (UniProt P51955).
T3 sequence (whole entry): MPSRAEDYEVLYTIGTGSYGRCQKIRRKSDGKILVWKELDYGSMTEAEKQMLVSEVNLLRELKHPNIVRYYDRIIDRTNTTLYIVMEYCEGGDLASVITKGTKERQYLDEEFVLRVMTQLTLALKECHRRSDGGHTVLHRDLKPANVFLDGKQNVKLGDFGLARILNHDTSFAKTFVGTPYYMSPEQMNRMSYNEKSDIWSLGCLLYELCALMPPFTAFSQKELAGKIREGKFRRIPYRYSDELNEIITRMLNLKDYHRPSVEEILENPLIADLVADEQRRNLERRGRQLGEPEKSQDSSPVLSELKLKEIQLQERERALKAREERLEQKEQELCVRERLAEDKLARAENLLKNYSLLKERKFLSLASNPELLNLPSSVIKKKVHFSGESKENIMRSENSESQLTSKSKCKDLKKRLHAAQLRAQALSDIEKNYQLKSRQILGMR
As to conditions: at 0.1 µM.

For assay [5], the target named is T3, Serine/threonine-protein kinase Nek2 (Homo sapiens). The settings on record: at 1 µM.
Assay [6] addresses Serine/threonine-protein kinase Nek6 (Homo sapiens) (UniProt Q9HC98). As to conditions: at 0.1 µM.
Assay [7] has the same target. The settings on record: at 1 µM.
The target in assay [8] is Serine/threonine-protein kinase Nek7 (Homo sapiens) (UniProt Q8TDX7). As to conditions: at 0.1 µM.
For assay [9] the target is unchanged. As to conditions: at 1 µM.
Assay [10] concerns the target T4, Serine/threonine-protein kinase Nek9 (Homo sapiens) (UniProt Q8TD19).
T4 sequence (whole entry): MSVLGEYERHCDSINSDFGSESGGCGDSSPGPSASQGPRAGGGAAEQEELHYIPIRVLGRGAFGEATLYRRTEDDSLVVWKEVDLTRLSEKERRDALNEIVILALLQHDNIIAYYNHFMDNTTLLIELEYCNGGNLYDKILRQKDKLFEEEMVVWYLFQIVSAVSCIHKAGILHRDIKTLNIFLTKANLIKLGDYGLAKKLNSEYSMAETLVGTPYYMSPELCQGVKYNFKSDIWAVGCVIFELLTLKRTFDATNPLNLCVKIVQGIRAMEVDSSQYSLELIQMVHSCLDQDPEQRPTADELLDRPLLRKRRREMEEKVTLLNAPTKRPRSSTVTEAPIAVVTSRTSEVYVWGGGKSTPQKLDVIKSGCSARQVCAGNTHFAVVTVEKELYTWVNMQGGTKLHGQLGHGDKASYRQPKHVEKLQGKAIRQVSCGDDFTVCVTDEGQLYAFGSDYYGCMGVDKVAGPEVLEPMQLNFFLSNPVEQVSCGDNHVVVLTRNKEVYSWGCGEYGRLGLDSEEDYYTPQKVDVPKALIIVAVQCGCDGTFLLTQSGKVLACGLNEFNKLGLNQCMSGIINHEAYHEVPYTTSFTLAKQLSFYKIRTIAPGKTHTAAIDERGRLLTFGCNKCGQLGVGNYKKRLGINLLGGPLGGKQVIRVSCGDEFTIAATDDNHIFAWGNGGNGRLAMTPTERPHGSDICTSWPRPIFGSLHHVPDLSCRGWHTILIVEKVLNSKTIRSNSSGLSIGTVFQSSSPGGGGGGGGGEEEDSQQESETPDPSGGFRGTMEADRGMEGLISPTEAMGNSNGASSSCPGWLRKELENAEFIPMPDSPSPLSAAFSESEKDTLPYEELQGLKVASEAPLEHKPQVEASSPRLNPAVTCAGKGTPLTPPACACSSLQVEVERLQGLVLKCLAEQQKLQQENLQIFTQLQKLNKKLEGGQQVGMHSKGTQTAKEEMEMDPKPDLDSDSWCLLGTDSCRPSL
The settings on record: at 0.1 µM.

For assay [11], the target named is T4, Serine/threonine-protein kinase Nek9 (Homo sapiens). As to conditions: at 1 µM.
Assay [12] has as its target Serine/threonine-protein kinase PLK1 (Homo sapiens) (UniProt P53350). The settings on record: at 0.1 µM.
Assay [13] has the same target. As to conditions: at 1 µM.
Assay [14] deals with T5, Dual specificity protein kinase TTK (Homo sapiens) (UniProt P33981).
T5 sequence (whole entry): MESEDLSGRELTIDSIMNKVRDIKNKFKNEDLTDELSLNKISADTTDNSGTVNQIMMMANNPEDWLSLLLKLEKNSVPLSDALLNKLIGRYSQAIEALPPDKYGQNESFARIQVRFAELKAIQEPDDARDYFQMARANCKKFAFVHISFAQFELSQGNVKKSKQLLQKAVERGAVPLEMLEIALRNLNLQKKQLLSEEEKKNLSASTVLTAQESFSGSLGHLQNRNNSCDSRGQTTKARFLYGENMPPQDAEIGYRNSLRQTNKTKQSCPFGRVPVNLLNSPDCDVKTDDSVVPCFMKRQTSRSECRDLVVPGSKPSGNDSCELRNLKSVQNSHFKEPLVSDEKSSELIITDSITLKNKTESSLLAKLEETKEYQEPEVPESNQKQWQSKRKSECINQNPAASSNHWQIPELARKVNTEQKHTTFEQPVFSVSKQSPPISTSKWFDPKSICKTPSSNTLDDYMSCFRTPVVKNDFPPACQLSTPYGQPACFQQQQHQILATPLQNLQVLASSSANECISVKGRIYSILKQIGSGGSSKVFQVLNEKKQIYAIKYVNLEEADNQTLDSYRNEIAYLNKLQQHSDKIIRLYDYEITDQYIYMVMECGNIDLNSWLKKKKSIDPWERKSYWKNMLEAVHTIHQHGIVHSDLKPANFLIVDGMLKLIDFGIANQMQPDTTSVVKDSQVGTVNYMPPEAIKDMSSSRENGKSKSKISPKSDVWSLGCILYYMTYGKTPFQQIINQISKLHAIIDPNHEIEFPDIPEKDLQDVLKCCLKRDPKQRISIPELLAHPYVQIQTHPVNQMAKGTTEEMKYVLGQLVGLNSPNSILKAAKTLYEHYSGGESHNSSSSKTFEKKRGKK
The settings on record: at 0.1 µM.

Assay [15] deals with T6, Receptor-type tyrosine-protein kinase FLT3 (Homo sapiens), P36888 [D835Y].
T6 sequence (whole entry): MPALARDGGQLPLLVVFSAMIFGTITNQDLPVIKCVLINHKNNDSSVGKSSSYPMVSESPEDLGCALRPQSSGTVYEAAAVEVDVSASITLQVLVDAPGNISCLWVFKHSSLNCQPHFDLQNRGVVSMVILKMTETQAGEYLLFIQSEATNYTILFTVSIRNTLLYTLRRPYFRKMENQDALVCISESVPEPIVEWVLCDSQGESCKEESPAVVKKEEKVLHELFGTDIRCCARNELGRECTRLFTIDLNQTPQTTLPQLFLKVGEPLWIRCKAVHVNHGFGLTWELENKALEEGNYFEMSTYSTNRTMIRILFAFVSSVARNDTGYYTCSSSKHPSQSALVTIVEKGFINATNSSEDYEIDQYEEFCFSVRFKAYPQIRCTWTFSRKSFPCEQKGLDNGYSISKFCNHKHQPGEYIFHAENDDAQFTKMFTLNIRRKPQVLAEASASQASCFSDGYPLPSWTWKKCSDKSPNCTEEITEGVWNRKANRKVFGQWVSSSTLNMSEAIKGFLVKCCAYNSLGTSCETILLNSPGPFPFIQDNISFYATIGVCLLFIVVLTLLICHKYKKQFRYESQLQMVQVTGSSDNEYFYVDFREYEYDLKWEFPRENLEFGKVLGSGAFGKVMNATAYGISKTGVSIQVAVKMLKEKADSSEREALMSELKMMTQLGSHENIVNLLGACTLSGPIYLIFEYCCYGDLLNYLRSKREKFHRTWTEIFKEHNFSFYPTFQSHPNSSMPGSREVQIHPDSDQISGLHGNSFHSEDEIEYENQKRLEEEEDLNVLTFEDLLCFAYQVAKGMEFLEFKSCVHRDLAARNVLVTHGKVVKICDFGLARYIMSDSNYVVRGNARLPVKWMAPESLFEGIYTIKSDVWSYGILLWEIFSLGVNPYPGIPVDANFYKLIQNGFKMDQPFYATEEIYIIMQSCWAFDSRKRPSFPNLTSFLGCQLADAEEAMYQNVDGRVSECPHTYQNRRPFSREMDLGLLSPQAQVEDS
As to conditions: at 1 µM.

Assay [16] deals with Vascular endothelial growth factor receptor 3 (Homo sapiens) (UniProt P35916). As to conditions: at 0.1 µM.
Assay [17] shares this target. As to conditions: at 1 µM.
Assay [18] addresses Macrophage colony-stimulating factor 1 receptor (Homo sapiens) (UniProt P07333). The settings on record: at 0.1 µM.
Assay [19] has the same target. As to conditions: at 1 µM.
Assay [20] concerns the target Tyrosine-protein kinase Fyn (Homo sapiens) (UniProt P06241). As to conditions: at 0.1 µM.

Chain of Vascular endothelial growth factor receptor 3 (Homo sapiens) (P35916 whole entry): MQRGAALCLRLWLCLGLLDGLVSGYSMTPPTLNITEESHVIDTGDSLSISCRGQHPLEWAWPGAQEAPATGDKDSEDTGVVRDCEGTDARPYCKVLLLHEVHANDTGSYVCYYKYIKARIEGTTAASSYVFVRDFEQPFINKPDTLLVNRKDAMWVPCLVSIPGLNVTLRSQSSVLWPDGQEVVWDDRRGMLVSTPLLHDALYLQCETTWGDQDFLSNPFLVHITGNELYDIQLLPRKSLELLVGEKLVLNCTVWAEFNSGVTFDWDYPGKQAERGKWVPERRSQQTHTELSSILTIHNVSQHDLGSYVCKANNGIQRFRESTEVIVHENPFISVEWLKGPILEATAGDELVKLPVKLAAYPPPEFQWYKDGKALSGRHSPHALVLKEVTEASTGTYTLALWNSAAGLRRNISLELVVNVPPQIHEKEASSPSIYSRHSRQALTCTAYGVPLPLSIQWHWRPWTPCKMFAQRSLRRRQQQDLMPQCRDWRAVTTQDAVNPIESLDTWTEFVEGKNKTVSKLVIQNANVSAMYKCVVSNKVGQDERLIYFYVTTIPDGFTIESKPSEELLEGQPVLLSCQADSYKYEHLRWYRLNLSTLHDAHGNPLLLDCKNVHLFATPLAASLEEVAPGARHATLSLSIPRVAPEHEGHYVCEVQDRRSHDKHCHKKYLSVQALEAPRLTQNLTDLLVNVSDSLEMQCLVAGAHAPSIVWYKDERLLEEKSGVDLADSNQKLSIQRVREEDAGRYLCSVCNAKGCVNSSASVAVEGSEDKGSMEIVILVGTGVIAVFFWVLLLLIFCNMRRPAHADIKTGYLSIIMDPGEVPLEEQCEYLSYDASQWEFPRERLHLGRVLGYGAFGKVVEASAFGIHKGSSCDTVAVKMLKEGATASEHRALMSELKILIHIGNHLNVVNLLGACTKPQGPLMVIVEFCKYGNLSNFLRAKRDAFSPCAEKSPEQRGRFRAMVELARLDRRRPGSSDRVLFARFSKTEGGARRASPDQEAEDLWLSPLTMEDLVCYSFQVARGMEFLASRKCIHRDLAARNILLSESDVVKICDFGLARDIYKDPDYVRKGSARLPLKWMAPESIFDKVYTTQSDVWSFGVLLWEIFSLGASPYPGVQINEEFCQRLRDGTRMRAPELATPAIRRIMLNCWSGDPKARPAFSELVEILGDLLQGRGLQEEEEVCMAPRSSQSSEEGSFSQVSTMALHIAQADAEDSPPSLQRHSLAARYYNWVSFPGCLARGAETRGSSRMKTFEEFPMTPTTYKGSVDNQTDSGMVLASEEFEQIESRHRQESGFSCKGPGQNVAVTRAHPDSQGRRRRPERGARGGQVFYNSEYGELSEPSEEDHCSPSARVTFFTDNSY
Chain of Serine/threonine-protein kinase PLK1 (Homo sapiens) (P53350 whole entry): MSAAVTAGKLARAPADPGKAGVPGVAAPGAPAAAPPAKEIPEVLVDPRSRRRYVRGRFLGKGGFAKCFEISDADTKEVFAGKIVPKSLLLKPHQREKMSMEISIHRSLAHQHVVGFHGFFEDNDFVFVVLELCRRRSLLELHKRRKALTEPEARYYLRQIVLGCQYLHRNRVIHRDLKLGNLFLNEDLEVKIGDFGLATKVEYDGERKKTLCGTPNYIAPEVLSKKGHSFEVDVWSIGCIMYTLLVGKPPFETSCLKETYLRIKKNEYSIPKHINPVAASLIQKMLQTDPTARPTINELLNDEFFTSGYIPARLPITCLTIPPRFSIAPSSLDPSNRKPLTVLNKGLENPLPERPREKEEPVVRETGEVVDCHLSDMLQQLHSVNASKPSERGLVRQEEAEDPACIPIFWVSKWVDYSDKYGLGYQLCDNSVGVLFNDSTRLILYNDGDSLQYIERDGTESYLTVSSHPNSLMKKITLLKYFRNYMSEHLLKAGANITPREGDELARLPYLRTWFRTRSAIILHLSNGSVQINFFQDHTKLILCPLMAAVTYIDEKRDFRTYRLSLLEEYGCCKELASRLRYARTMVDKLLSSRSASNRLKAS
Chain of Serine/threonine-protein kinase Nek6 (Homo sapiens) (Q9HC98 whole entry): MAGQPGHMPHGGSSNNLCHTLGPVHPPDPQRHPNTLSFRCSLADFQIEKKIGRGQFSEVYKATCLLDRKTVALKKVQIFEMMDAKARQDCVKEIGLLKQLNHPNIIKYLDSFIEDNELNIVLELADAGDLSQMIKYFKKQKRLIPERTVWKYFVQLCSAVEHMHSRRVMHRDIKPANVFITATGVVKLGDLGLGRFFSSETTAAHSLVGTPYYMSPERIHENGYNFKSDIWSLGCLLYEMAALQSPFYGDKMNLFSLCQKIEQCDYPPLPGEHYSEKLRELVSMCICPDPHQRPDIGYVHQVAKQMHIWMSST
Chain of Serine/threonine-protein kinase Nek7 (Homo sapiens) (Q8TDX7 whole entry, looked up): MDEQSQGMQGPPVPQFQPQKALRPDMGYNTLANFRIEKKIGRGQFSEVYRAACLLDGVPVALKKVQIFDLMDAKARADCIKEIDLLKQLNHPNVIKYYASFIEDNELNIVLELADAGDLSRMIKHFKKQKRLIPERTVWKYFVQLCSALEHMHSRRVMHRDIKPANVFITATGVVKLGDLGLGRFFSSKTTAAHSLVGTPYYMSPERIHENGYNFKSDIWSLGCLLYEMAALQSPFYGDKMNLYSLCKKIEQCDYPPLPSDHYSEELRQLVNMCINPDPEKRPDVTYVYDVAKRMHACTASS
Chain of Macrophage colony-stimulating factor 1 receptor (Homo sapiens) (P07333 whole entry): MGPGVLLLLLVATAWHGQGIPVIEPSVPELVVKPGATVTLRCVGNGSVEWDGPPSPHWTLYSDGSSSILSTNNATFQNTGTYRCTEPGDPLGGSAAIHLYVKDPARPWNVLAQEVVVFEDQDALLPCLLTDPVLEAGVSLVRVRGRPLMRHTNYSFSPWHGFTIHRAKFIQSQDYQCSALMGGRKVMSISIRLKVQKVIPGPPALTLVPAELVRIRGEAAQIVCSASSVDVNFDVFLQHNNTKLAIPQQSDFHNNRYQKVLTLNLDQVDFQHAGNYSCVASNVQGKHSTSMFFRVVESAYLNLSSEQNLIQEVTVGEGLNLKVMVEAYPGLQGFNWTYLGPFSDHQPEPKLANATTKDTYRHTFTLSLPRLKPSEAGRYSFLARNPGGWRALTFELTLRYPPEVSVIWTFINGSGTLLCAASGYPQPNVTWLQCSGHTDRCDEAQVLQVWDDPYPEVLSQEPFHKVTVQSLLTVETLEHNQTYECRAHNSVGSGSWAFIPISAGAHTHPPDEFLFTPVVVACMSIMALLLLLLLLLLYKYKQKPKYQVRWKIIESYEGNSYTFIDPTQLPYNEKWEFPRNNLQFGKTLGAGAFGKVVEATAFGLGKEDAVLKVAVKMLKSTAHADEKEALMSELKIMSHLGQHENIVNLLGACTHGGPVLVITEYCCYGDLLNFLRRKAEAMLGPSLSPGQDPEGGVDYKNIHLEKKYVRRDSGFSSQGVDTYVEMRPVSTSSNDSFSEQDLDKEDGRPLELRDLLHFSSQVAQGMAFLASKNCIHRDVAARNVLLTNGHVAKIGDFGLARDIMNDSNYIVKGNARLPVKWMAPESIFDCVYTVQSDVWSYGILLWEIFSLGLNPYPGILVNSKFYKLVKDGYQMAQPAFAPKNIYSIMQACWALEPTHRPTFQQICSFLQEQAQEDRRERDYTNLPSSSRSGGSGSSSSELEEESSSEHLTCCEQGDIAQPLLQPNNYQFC
Chain of Tyrosine-protein kinase Fyn (Homo sapiens) (P06241 2-537 limits assumed): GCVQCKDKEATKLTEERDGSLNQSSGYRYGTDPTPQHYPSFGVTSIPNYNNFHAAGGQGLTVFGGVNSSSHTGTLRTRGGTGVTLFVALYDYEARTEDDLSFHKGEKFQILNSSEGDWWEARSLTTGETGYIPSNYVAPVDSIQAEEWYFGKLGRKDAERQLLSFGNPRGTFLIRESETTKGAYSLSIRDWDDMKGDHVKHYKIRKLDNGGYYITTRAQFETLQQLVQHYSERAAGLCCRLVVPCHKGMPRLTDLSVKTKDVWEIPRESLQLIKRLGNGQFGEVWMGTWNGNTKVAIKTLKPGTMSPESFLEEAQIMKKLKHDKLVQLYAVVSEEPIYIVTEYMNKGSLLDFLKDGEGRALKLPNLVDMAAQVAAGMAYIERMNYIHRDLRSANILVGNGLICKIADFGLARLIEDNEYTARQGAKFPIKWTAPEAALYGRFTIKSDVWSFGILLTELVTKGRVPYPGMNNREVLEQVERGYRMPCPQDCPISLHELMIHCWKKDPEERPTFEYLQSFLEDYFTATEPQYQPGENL

For orientation: inhibition means the percentage by which the read-out fell short of the control. Low readings indicate a weak effect, high ones a strong effect. In the case of `NC(=O)c1cccc(Nc2nccc(Nc3cccc(F)c3)n2)c1`, the inhibition in assay [1] was determined as 3.29%; in assay [2], 2.58%; in assay [3], 5.37%; in assay [4], 3.22%; in assay [5], 1.09%; in [6], 0.35%. Further, the inhibition in [7] came to 0.89%; in [8], 2.07%; in [9], 1.47%; in [10] it was 8.72%; in assay [11] it was 11%; in assay [12], 2.05%. Further, the inhibition in assay [13] worked out at 6.07%; in assay [14], 2.31%; in [15], 21.2%; in assay [16], 1.81%; in assay [17], 30.6%; in assay [18], 22.1%. The inhibition was found to be 62.5% in assay [19] and 7.98% in assay [20].
